Reference: ChEMBL document CHEMBL1157539, “Thousands of chemical starting points for antimalarial lead identification” (Nature, 2010)

What follows are compounds tested on Plasmodium falciparum (assay: GSK_TCMDC: Inhibition of Plasmodium falciparum 3D7 in whole red blood cells, using parasite LDH activity as an index of growth. Test compounds present at 2uM).
Assay type: functional

Row | SMILES | Inhibition [%]
1 | CCCCCCn1c(Sc2ccc(C#N)c([N+](=O)[O-])c2)nnc1-c1cccc(Cl)c1 | 96
2 | COc1c(C(=O)NC2CCN(Cc3ccccc3)C2)cnc2ccccc12.Cl (stereo not drawn) | 86
3 | Cc1cccc(C)c1C1CCN(CCCCNC(=O)c2cc3ccccc3[nH]2)CC1 | 90
4 | COc1cc2nc(NCCc3cccc(Cl)c3)nc(NCc3ccccc3)c2cc1OC | 100
5 | Cl.O=S(=O)(c1cccc(F)c1)c1ccc(Nc2ncnc3cc(Br)sc23)cc1Cl | 86
6 | COc1ccc2nccc([C@@H](O)CN3CCC(NCc4cc5oc(=O)[nH]c5cc4Cl)CC3)c2c1.O=C(O)C(=O)O | 100
7 | Cl.O=C1Nc2ccc3ncccc3c2/C1=C/Nc1ccc(N2CCN(CCO)CC2)cc1 | 86
8 | CC(=O)Nc1ccc(CN2CCC(CNC(=O)c3cc(-c4cccc(C(F)(F)F)c4)cs3)C2)cc1.O=C(O)C(F)(F)F (stereo not drawn) | 97
9 | NC(=O)C1CCN(Cc2cccc(-c3cccc(-c4nc5cc(C(F)(F)F)ccc5[nH]4)c3)c2)CC1.O=C(O)C(F)(F)F | 100
10 | COCc1nc(-c2ccccc2)nc(N2CCN(C(=O)NC(C)C)CC2)c1Cc1ccccc1F | 96
11 | O=C(N[C@@H](Cc1ccccc1)C(=O)NCc1cccc(C(F)(F)F)c1)c1ccc(O)c(-c2ccc(Cl)c(Cl)c2)c1 | 96
12 | CC(OC(=O)c1ccc(C(=O)NCC2CC2)cc1)C(C)(C)C (stereo not drawn) | 93
13 | FC(F)(F)c1cccc(CCNc2nccc(NCc3ccc(Cl)cc3Cl)n2)c1 | 97

These compounds were tested on Plasmodium falciparum (assay: GSK_TCMDC: Inhibition of Plasmodium falciparum Dd2 in whole red blood cells, using parasite LDH activity as an index of growth. Test compounds present at 2uM).
Assay type: functional

Row | SMILES | Inhibition [%]
14 | Cc1cc(N2CCN(CC3CCN(C)CC3)CC2)nc(Nc2ccc(Br)cc2)n1 | 100
15 | CC(=O)Nc1ccc(CN2CCC(NC(=O)c3ccc(-c4cccc(OC(C)C)c4)s3)CC2)cc1.O=C(O)C(F)(F)F | 13
16 | O=C(NCCc1cccc(Cl)c1Cl)c1ccc(N2CCN(c3ccncc3)CC2)nc1.O=C(O)C(F)(F)F | 79
17 | CCCN(CC1CC1)c1ncc(-c2ccccc2CNCc2ccccc2O)cn1 | 98
18 | CCCCN1CCCC[C@H]1[C@@H](O)c1ccnc2ccc(OCC)cc12 | 88
19 | O=C(Nc1ccc(-c2cccc(-c3nc4cc(C(F)(F)F)ccc4[nH]3)c2)cc1)Nc1ccc(F)c(F)c1F | 85
20 | Cl.O=C(O[C@H]1CN[C@H](C#Cc2cc3c(Nc4ccc(OCc5cccc(F)c5)c(Cl)c4)ncnc3s2)C1)N1CCCC1 | 67
21 | COc1ccc2nccc([C@@H](O)CN3CCC(NCc4nc5ccc(F)cc5[nH]4)CC3)c2c1.O=C(O)C(=O)O | 4
22 | c1cn(-c2ccc(CNc3nccc(Nc4ccc(OCCN5CCOCC5)cc4)n3)cc2)cn1 | 3
23 | COc1ccc(NC(=O)Nc2ccc(-c3ccccc3)cc2)cc1Cn1cnc(N2CCCNCC2)cc1=O.O=C(O)C(F)(F)F | 38
24 | c1csc(-c2nc(N3CCCCC3)ncc2-c2ccsc2)n1 | 72
25 | COc1ccc(-c2nnc(Sc3ccc(C#N)c([N+](=O)[O-])c3)n2CCC(C)C)cc1 | 53
26 | O=C(Nc1cccc(-c2ccc(-c3nc4ccccc4[nH]3)cc2)c1)c1cnn2cccnc12 | 1
27 | O=C(/C=C/c1ccc(-c2nc3ccc(Cl)cc3[nH]2)cc1)NC1CCN(Cc2ccccc2)CC1 | 92
28 | COc1ccc(CN2CCC(NCc3cccc([N+](=O)[O-])c3)CC2)cc1.O=C(O)C(F)(F)F | 3
29 | CCCCCCCN1CC[C@@H](CCCc2ccnc3ccc(OCCC4CCNCC4)cc23)[C@@H](CC)C1.Cl | 100
30 | CC(C)(C)c1cc([N+](=O)[O-])cc(C(=O)Nc2ccccc2C(F)(F)F)c1O | 99
31 | CCCN(CC1CC1)c1nc(C)nc2c(-c3ccccc3)cc(C)cc12 | 78
32 | O=C(Nc1cccc(CN2CCCN(CC3CC3)CC2)c1)c1ccc(-c2ccccc2)cc1.O=C(O)C(F)(F)F | 5
33 | O=C(CNC1CCCCC1)Nc1cccc(C(=O)Nc2cccc(C(F)(F)F)c2)c1.O=C(O)C(=O)O | 80

Row | SMILES | Inhibition [%]
34 | NC(=O)c1cccc(C(=O)Nc2cccc(-c3ccc(-c4nc5ccccc5[nH]4)s3)c2)c1 | 69
35 | CCc1ccc(C(=O)NC(=O)c2ccccc2O)cc1 | 84
36 | COc1ccc(-c2ccc(CNC(=O)c3cccc(C#N)c3)c(F)c2)cc1CN1CCCN(C)CC1.O=C(O)C(F)(F)F | 30
37 | Nc1nccc2ccc(-c3ccc(Oc4ccccc4)cc3)cc12.O=C(O)C(F)(F)F | 80
38 | COc1cccc(C(=O)Nc2ccc(Nc3nc(C)cc(N(C)C)n3)cc2)c1 | 33
39 | O=C(CCc1c[nH]cn1)Nc1ccc(-c2ccc(-c3nc4ccccc4[nH]3)cc2)cc1 | 70
40 | COc1ccc(N2C(N)=NC(N)=NC2(C)C)cc1OC.Cl | 0
41 | CCCCCCn1c(Sc2ccc(C#N)c([N+](=O)[O-])c2)nnc1-c1cccc(Cl)c1 | 90
42 | COc1c(C(=O)NC2CCN(Cc3ccccc3)C2)cnc2ccccc12.Cl (stereo not drawn) | 12
43 | Cc1cccc(C)c1C1CCN(CCCCNC(=O)c2cc3ccccc3[nH]2)CC1 | 18
44 | COc1cc2nc(NCCc3cccc(Cl)c3)nc(NCc3ccccc3)c2cc1OC | 100
45 | Cl.O=S(=O)(c1cccc(F)c1)c1ccc(Nc2ncnc3cc(Br)sc23)cc1Cl | 11
46 | COc1ccc2nccc([C@@H](O)CN3CCC(NCc4cc5oc(=O)[nH]c5cc4Cl)CC3)c2c1.O=C(O)C(=O)O | 91
47 | Cl.O=C1Nc2ccc3ncccc3c2/C1=C/Nc1ccc(N2CCN(CCO)CC2)cc1 | 55
48 | CC(=O)Nc1ccc(CN2CCC(CNC(=O)c3cc(-c4cccc(C(F)(F)F)c4)cs3)C2)cc1.O=C(O)C(F)(F)F (stereo not drawn) | 3
49 | NC(=O)C1CCN(Cc2cccc(-c3cccc(-c4nc5cc(C(F)(F)F)ccc5[nH]4)c3)c2)CC1.O=C(O)C(F)(F)F | 100
50 | COCc1nc(-c2ccccc2)nc(N2CCN(C(=O)NC(C)C)CC2)c1Cc1ccccc1F | 94
51 | O=C(N[C@@H](Cc1ccccc1)C(=O)NCc1cccc(C(F)(F)F)c1)c1ccc(O)c(-c2ccc(Cl)c(Cl)c2)c1 | 97
52 | CC(OC(=O)c1ccc(C(=O)NCC2CC2)cc1)C(C)(C)C (stereo not drawn) | 86
53 | FC(F)(F)c1cccc(CCNc2nccc(NCc3ccc(Cl)cc3Cl)n2)c1 | 59
